Screens: PubChem BioAssay, National Center for Advancing Translational Sciences (NCATS)
Tau fibril ThT = qHTS for Inhibitors of Tau Fibril Formation, Thioflavin T Binding. Microtubule-associated protein tau (Homo sapiens), P10636. recombinant tau K18 P301L, heparin-induced fibrillization, ThT fluorescence. Potency, µM (doses to about 57.4 µM), without a hit: top-dose activity, negative = inhibition, hits mostly inhibitors. 270,000 compounds, 2.1% hits. AID 1460, 2008; further: nearly all actives have a fitted effect of over 55% in size
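In this qHTS, human K18 P301L tau is incubated with compound and heparin for 6 hr at 37 C, and Thioflavin T fluorescence then reports fibril load.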
GoLoco inh red = qHTS Assay for Inhibitors of RGS12 GoLoco Motif Activity (Red Fluorophore); Guanine nucleotide-binding protein G(i) subunit alpha-1 (Homo sapiens), P63096; Gai1:RGS12 GoLoco peptide FP, rhodamine, 10 min; Potency, µM (titrated, usually from 61.6 µM), inactives show top-dose activity, negative = inhibition, hits mostly inhibitors; 230,000 compounds, 0.44% hits; AID 880, 2007; active means well fitted inhibition curve with a large enough effect, not every such curve was filed as active; inactive means no such curve, though single readings can be large or run the other way; further: nearly all actives have a fitted effect of over 30% in size
Target sequence (P63096 whole entry, looked up): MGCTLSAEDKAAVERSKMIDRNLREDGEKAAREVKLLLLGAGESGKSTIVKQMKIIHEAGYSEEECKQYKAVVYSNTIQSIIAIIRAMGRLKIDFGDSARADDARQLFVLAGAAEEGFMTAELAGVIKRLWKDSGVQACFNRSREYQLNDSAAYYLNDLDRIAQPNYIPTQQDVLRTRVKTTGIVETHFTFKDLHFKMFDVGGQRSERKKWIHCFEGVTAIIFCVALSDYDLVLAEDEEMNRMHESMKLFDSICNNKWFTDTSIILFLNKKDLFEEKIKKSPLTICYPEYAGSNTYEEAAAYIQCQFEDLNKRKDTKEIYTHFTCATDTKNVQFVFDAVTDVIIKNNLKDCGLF
KDM4E inh = qHTS Assay for Inhibitors of Human Jumonji Domain Containing 2E (JMJD2E); Potency, µM (series often up to 57.1 µM), inactives show top-dose activity change, negative = inhibition, most hits filed as inhibitors; 230,000 compounds, 1.6% hits; Lysine-specific demethylase 4E (Homo sapiens), B2RXH2; JMJD2E catalytic domain, FDH-coupled NADH fluorescence (FDH is formaldehyde dehydrogenase);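 further: 0% = wells with enzyme and -100% = buffer wells without enzyme; nearly all actives have a fitted effect of over 50% in size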
Target sequence (B2RXH2 1-337 limits assumed): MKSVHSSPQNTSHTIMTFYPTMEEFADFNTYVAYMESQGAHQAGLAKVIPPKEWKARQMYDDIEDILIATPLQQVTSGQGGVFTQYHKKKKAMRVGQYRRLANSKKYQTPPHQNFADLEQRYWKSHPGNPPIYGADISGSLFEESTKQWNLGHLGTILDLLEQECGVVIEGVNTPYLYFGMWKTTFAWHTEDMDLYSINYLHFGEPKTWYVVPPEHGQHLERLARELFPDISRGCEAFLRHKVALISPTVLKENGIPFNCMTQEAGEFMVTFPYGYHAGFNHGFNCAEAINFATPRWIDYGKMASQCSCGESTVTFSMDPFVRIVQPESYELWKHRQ
Tau fibril FP = qHTS for Inhibitors of Tau Fibril Formation, Fluorescence Polarization; AID 1468, 2008; 280,000 compounds, 0.39% hits; K18 P301L tau heparin fibrillization, Alexa594 FP, 6 h; Potency, µM (titrated, usually from 57.7 µM), without a hit: top-dose activity, negative = inhibition, most hits filed as inhibitors; further: nearly all actives have a fitted effect of over 55% in size
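FP of Alexa 594-tau after heparin (20 uM) induction. Substrate: human K18 P301L, 15 uM unlabeled, 0.24 uM labeled. Buffer 100 mM sodium acetate pH 7. 6 hr, 37 C.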
Tau fluor counter = Counterscreen qHTS for Inhibitors of Tau Fibril Formation, Fluorescence Polarization; tau K18 P301L (four-repeat tau fragment) Alexa594 fluorescence, heparin fibrillization; Potency, µM (top dose mostly 57.7 µM), inactives show top-dose activity change, negative = decrease; 280,000 compounds, 0.93% hits; AID 1463, 2008; further: nearly all actives have a fitted effect of over 55% in size
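Human K18 P301L tau (15 uM unlabeled plus 0.24 uM Alexa 594-labeled, final) in 100 mM sodium acetate pH 7 was mixed with compound and 20 uM heparin and incubated 6 hr at 37 C.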
* = called active by the depositor; ? = inconclusive; nt = no result shown; [ ] = another dose, or the depositor's remark. Rows were chosen to be rich in hits. Some 3.4% of all compounds tested hit in one or more screens of this group. Unless noted, the call rests on the fitted dose curve; in most records, active means well fitted curve in the direction sought with a large enough effect; inconclusive means small, poorly fitted or top-dose-only effect, or another doubt; inactive means no such curve, though single readings can be large; an effect the other way counts as inactive or inconclusive. Unless noted, on the % scale 0 is the no-effect control and ±100 the full control effect; potency means the concentration at half of the fitted maximal effect.

SMILES	Tau fibril ThT	GoLoco inh red	KDM4E inh	Tau fibril FP	Tau fluor counter
CN(C)c1ccnc(C(=O)O)c1	-7.3%	-17.8%	2.82µM*	-3.0%	-8.8%
CCOC(=O)/C(C)=C1\NC(C)(C)Cc2ccccc21	?	28.2µM*	-0.6%	?	-8.0%
CC(=C1C(=O)c2ccccc2C1=O)N1CCN(C/C=C/c2ccccc2)CC1	22.4µM*	5.0%	-3.8%	-2.5%	-29.0%
COc1ccc(-c2onc(C)c2-c2ccccc2)c(O)c1	-5.9%	0.1%	0.8%	-4.7%	-25.8%
CCN(CC)c1ccc(NC(=S)NC(=O)c2cccs2)cc1	6.31µM*	10.9%	-29.6%	18.5%	12.6µM*[quencher]
CCOc1cc(/C=C2/SC(=S)NC2=O)ccc1OC(=O)c1ccco1	12.6µM*	20.9%	-5.2%	?	-21.8%
O=C(CCCN1C(=O)/C(=C/c2cccs2)SC1=S)Nc1ccc(O)c(C(=O)O)c1	8.91µM*	-2.0%	4.3%	0.5%	?
CCCCNc1nc2c(S(=O)(=O)c3ccc(Br)cc3)nnn2c2ccsc12	11.1%	nt	nt	-17.8%	-14.0%
Cc1cc(/C=C2\NC(=S)N(C)C2=O)ccc1N1CCCC1	?	233.3%	-7.9%	?	-27.9%
CC(=O)NNc1nc(-c2ccc(NC(C)=O)cc2)cs1	-0.6%	59.5%	0.8%	-2.9%	-5.6%
Cc1ccc(CNC(=O)CN2N=C(c3ccc(C)cc3)CCC2=O)cc1	-3.2%	nt	nt	7.6%	-9.2%
CCCS/C(N)=N/N=C/c1ccccc1O	-16.3%	5.0%	-24.5%	2.3%	-22.6%
Brc1ccc(CSc2nnc(Cc3c[nH]c4ccccc34)o2)cc1	?	6.0%	-10.2%	-6.2%	14.1µM*[quencher]
COc1ccc(-c2ccc3ccccc3n2)cc1	-12.9%	8.1%	?	4.4%	3.1%
Cc1cc([N+](=O)[O-])ccc1-c1ccc(C2Nc3ccccc3C(=O)N2O)o1 (stereo not drawn)	14.1µM*	9.3%	28.2µM*	3.8%	?
Cc1cc(O)ccc1C1(c2ccc(O)cc2C)OC(=O)c2ccccc21	-5.9%	-2.2%	2.5%	-6.5%	?
COc1nnc(-c2ccc(N3CCCCC3)c(NC(=O)c3ccccc3Cl)c2)c2ccccc12	-12.2%	nt	nt	-6.5%	-8.6%
CCOC(=O)c1c(OCC)[nH]c2c1cc(O)c1ccccc12	14.1µM*	-15.9%	22.4µM*	11.4%	?
N#C/C(=C/c1ccc(N2CCOCC2)o1)c1ccc(Br)cc1	14.1µM*	20.0%	?	?	?
CCCSC1=N/C(=C\c2ccsc2)C(=O)S1	-13.3%	4.9%	-6.7%	-7.7%	-11.0%
CCOc1ccc(-c2oc3cc(Cl)ccc3c(=O)c2O)cc1OC	?	nt	nt	1.4%	-24.6%
COc1cc(/C=C2\SC(=O)N(Cc3ccc(Cl)cc3)C2=O)cc([N+](=O)[O-])c1O	12.6µM*	-5.8%	?	-2.7%	-29.8%
O=C(Nc1cccc(Cl)c1)Nc1nnc(CSCCOc2ccc(Cl)cc2)s1	-2.0%	9.3%	7.3%	7.94µM*	?
O=C(Nc1nnc(COc2ccc(Cl)cc2)s1)c1ccco1	31.6µM*	-10.4%	?	?	-23.9%
COc1ccc(C(=O)/C=C/c2ccc(OC)c(O)c2)c(F)c1	1.2%	35.7%	-4.1%	-3.7%	-1.9%
SMILES	Tau fibril ThT	GoLoco inh red	KDM4E inh	Tau fibril FP	Tau fluor counter
COc1ccccc1NC(=S)NNC(=O)c1ccc(O)cc1	-2.1%	-1.8%	1.8%	-4.0%	-6.5%
CC(C)c1ccc(/C=C(\c2nc3ccccc3[nH]2)S(=O)(=O)c2ccccc2)cc1	2.8%	7.4%	-4.0%	1.0%	0.4%
COc1ccc(C(=O)c2sc(Nc3ccccc3)c(C(=O)Nc3ccc(OC)c(OC)c3)c2N)cc1	15.8µM*	-10.0%	-17.7%	?	15.8µM*[quencher]
Cc1ccc(-n2ncc(C(=O)NCCN3CCc4ccccc4C3)c2C2CCNCC2)cc1C	-8.8%	nt	nt	-4.7%	-5.2%
Cc1ccccc1Nc1c(-c2ccccc2O)nc2sccn12	-12.5%	nt	nt	?	12.6µM*[quencher]
O=C(Nc1ccc(F)cc1F)Nc1ccc(F)cc1F	-0.9%	10.1%	3.4%	-5.4%	-3.5%
O=C(CCn1c(=O)c2cccn2c2cccnc21)N1CCN(c2ccccc2F)CC1	?	nt	nt	-0.7%	-2.9%
COc1ccc(CNc2nc(-c3ccc(N(C)C)cc3)nc3ccccc23)c(OC)c1	nt	8.91µM*	nt	nt	nt
CCCCC[n+]1ccn(C2=C([O-])c3ccccc3C(=O)/C2=N\S(=O)(=O)c2ccc(Cl)cc2)c1	?	30.7%	4.8%	-3.2%	-15.5%
CCN(C(=S)Nc1cccnc1)c1ccccc1	-7.7%	5.8%	?	-3.5%	-7.8%
C[n+]1cc(-c2ccccc2)n2c1CCCCC2	-2.4%	4.47µM*	12.8%	-1.8%	-1.1%
CCSc1ccccc1C(=O)N1CCN(c2nc3ccccc3s2)CC1	-6.4%	nt	nt	1.3%	2.7%
CCOC(=O)C1=C(Cc2ccc(C)cc2)C(=O)c2ccccc2C1=O	15.8µM*	119.0%	-20.1%	35.5µM*	?
O=C(NCCn1cc(SCc2ccccc2F)c2ccccc21)c1cccs1	?	nt	nt	-15.7%	?
O=C(O)c1ccc(NC2=C/C(=N/S(=O)(=O)c3ccccc3)c3ccccc3C2=O)cc1	14.1µM*	0.9%	-19.9%	?	?
C=CCn1c(COc2ccccc2)nnc1SCC(=O)N/N=C/c1cc(Cl)ccc1O	-6.1%	9.1%	28.2µM*	7.6%	-29.5%
CCOC(=O)c1ccc(CN(Cc2ccc(C)cc2)S(=O)(=O)c2ccc(NC(C)=O)cc2)cc1	4.5%	nt	nt	11.2µM*	?
CC(=O)c1ccc(NC(=O)c2nc(-c3ccccc3)n(-c3ccccc3Cl)n2)cc1	-4.8%	nt	nt	-6.0%	-22.1%
CCOc1ccc(CC(=O)NCc2ccc3c(c2)CCN3C(=O)c2ccc(F)cc2)cc1OCC	6.5%	nt	nt	3.4%	5.1%
Cc1ccc(CNC(=O)c2cccc(-n3cnc4cccnc43)c2)cc1	7.6%	nt	nt	-3.7%	-6.5%
Cc1nc(N=Nc2ccc(C(=O)O)cc2)c(COP(=O)(O)O)c(C=O)c1O	?	10.1%	28.2µM*	-14.1%	-19.6%
C[C@@H]1C[C@@H]2OC(=O)[C@]3(C)[C@H]2[C@@H](OC3(C)O)[C@]2(C)C(=O)C=C[C@H]12 (stereo partly drawn)	-16.4%	-3.7%	7.2%	-9.6%	17.3%
Cc1cc(C)c(NC(=O)C2CCN(c3nnc(C)c4c(C)n(-c5ccccc5)nc34)CC2)c(C)c1	-17.4%	nt	nt	-7.0%	-10.2%
